{"source": "PubChem BioAssay (NCATS)", "key": {"[1]": {"target": "Glutathione peroxidase 1 (Homo sapiens) (UniProt P07203)", "sequence (P07203 whole entry, looked up)": "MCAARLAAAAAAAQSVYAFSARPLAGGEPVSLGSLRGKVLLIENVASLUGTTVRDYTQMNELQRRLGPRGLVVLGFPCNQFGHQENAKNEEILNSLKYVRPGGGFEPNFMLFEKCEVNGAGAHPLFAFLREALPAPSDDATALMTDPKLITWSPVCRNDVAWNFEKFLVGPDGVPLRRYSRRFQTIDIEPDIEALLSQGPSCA", "assay": "Primary qHTS Assay for Inhibitors of Recombinant Selenoprotein Glutathione Peroxidase 1 (GPX1) (AID 1845191)", "conditions": "recombinant GPX1, GR-coupled NADPH fluorescence, 15 min; series mostly up to 48.8 µM", "how_it_was_run": "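GPX1 10 nM, GR 100 nM, GSH 1 mM, NADPH 0.5 mM, CHP 0.5 mM (final). 30-min cpd preincubation, RT. Ex340/Em450 read t=0, t=15 min.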"}, "[2]": {"target": "Phospholipid hydroperoxide glutathione peroxidase GPX4 (Homo sapiens) (UniProt P36969)", "sequence (P36969 whole entry, looked up)": "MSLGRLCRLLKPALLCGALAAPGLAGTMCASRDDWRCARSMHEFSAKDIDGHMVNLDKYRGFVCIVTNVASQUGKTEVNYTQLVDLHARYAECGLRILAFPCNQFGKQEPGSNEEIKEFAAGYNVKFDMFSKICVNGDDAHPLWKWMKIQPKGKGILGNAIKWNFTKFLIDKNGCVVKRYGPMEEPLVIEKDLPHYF", "assay": "Primary qHTS Assay for Inhibitors of Recombinant Selenoprotein Glutathione Peroxidase 4 (GPX4) (AID 1845192)", "conditions": "recombinant GPX4, GR-coupled NADPH fluorescence, 15 min; series mostly up to 50 µM", "how_it_was_run": "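qHTS, GR-coupled: GPX4 200 nM + cpd 30 min RT → GSH 1 mM, NADPH 0.5 mM, GR 100 nM → CHP 0.5 mM start; fluor 340/450 at t0 and t15 min; no-enzyme wells as control.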"}}, "note": "“And” between values parts separate entries of the source, which are not always exact repeats. Equal entries are not always repeated. Results filed as inconclusive are left out. Where a call stands in place of a potency, no number is given. Some structures have more than one record in an assay (separate samples or runs), and their calls can disagree. The source made the active and inactive calls. Calls follow the shape of the dose curve; as a rule, active = well fitted inhibition curve with a large enough effect; inconclusive = small, poorly fitted or top-dose-only effect; inactive = flat fitted curve, though single readings scatter. Also: nearly all actives have a fitted effect of over 65% in size. Potency is read from the fitted curve at half-maximal effect.", "data": [{"smiles": "C#C[C@]1(O)CC[C@H]2[C@@H]3CCc4cc(OC5CCCC5)ccc4[C@H]3CC[C@@]21C", "values": [{"measurement": "Potency", "setting": "[1]", "result": "inactive"}, {"measurement": "Potency", "setting": "[2]", "result": "inactive"}]}, {"smiles": "CC(C)=CCC1C(=O)N(c2ccccc2)N(c2ccccc2)C1=O", "values": [{"measurement": "Potency", "setting": "[1]", "result": "inactive"}, {"measurement": "Potency", "setting": "[2]", "result": "inactive"}]}, {"smiles": "CCN(CCCCOC(=O)c1ccc(OC)c(OC)c1)C(C)Cc1ccc(OC)cc1", "note": "(configuration not stated)", "values": [{"measurement": "Potency", "setting": "[1]", "result": "inactive"}, {"measurement": "Potency", "setting": "[2]", "result": "inactive"}]}, {"smiles": "N[C@H](CO)C(=O)O", "values": [{"measurement": "Potency", "setting": "[1]", "result": "inactive"}, {"measurement": "Potency", "setting": "[2]", "result": "inactive"}]}, {"smiles": "COc1cccc(CCc2ccccc2OCC(CN(C)C)OC(=O)CCC(=O)O)c1", "note": "(configuration not stated)", "values": [{"measurement": "Potency", "setting": "[1]", "result": "inactive"}, {"measurement": "Potency", "setting": "[2]", "result": "inactive"}]}, {"smiles": "C[C@H](O)C(=O)Nc1c(I)c(C(=O)NC(CO)CO)c(I)c(C(=O)NC(CO)CO)c1I", "values": [{"measurement": "Potency", "setting": "[1]", "result": "inactive"}, {"measurement": "Potency", "setting": "[2]", "result": "inactive"}]}, {"smiles": "N[C@H](Cc1c[nH]c2ccccc12)C(=O)O", "values": [{"measurement": "Potency", "setting": "[1]", "result": "inactive"}, {"measurement": "Potency", "setting": "[2]", "result": "inactive"}]}, {"smiles": "OC[C@H]1O[C@@H](n2cnc3c(=S)nc[nH]c32)[C@H](O)[C@@H]1O", "values": [{"measurement": "Potency", "setting": "[1]", "result": "inactive"}, {"measurement": "Potency", "setting": "[2]", "result": "inactive"}]}, {"smiles": "Oc1cc(O)c2c(c1)O[C@H](c1ccc(O)c(O)c1)[C@H](O)C2", "values": [{"measurement": "Potency", "setting": "[1]", "result": "inactive"}]}, {"smiles": "C[C@@H](CN(C)C)CN1c2ccccc2Sc2ccccc21", "values": [{"measurement": "Potency", "setting": "[1]", "result": "inactive"}]}, {"smiles": "Cc1nc2n(c(=O)c1CCN1CCC(c3noc4cc(F)ccc34)CC1)CCC[C@H]2O", "values": [{"measurement": "Potency", "setting": "[1]", "result": "inactive"}, {"measurement": "Potency", "setting": "[2]", "result": "inactive"}]}, {"smiles": "COc1ccc(CCN2CCC(Nc3nc4ccccc4n3Cc3ccc(F)cc3)CC2)cc1", "values": [{"measurement": "Potency", "setting": "[1]", "result": "inactive"}]}, {"smiles": "CC1(C)O[C@@H]2C[C@H]3[C@@H]4C[C@H](F)C5=CC(=O)CC[C@]5(C)[C@H]4[C@@H](O)C[C@]3(C)[C@]2(C(=O)CO)O1", "values": [{"measurement": "Potency", "setting": "[1]", "result": "inactive"}, {"measurement": "Potency", "setting": "[2]", "result": "inactive"}]}, {"smiles": "CN1[C@@H]2CC[C@H]1CC(OC(=O)c1c[nH]c3ccccc13)C2", "note": "(some centres not stated)", "values": [{"measurement": "Potency", "setting": "[1]", "result": "inactive"}]}, {"smiles": "CC(=O)Oc1ccc(C(=C2CCCCC2)c2ccc(OC(C)=O)cc2)cc1", "values": [{"measurement": "Potency", "setting": "[1]", "result": "inactive"}, {"measurement": "Potency", "setting": "[2]", "result": "inactive"}]}, {"smiles": "CCn1cc(C(=O)O)c(=O)c2cnc(N3CCCC3)nc21", "values": [{"measurement": "activity, negative = inhibition", "setting": "[1]", "result": "-13.1% [at 9.52 µM] (inactive)"}, {"measurement": "activity change, negative = inhibition", "setting": "[2]", "result": "-6.64% [at 9.73 µM] (inactive)"}]}, {"smiles": "COc1cc(/C=C/C(=O)O[C@H]2CC[C@]34C[C@]35CC[C@]3(C)[C@@H]([C@H](C)CCC=C(C)C)CC[C@@]3(C)[C@@H]5CC[C@H]4C2(C)C)ccc1O", "values": [{"measurement": "Potency", "setting": "[1]", "result": "inactive"}]}, {"smiles": "COc1cc2c(cc1OC)C(=O)C(CC1CCN(Cc3ccccc3)CC1)C2", "note": "(configuration not stated)", "values": [{"measurement": "Potency", "setting": "[1]", "result": "inactive"}]}, {"smiles": "CCN(CC)C(=O)N1CCN(C)CC1", "values": [{"measurement": "Potency", "setting": "[1]", "result": "inactive"}, {"measurement": "Potency", "setting": "[2]", "result": "inactive"}]}, {"smiles": "COc1ccc(C2C(=O)c3ccccc3C2=O)cc1", "values": [{"measurement": "Potency", "setting": "[1]", "result": "inactive"}, {"measurement": "Potency", "setting": "[2]", "result": "inactive"}]}, {"smiles": "CCCC(=O)O[C@]1(C(=O)CO)CC[C@H]2[C@@H]3CCC4=CC(=O)CC[C@]4(C)[C@H]3[C@@H](O)C[C@@]21C", "values": [{"measurement": "Potency", "setting": "[1]", "result": "inactive"}, {"measurement": "Potency", "setting": "[2]", "result": "inactive"}]}, {"smiles": "O=C(O)CCCCC(=O)O", "values": [{"measurement": "Potency", "setting": "[1]", "result": "inactive"}]}, {"smiles": "CCCCCC=CCC=CCCCCCCCC(=O)OCC", "values": [{"measurement": "Potency", "setting": "[1]", "result": "inactive"}, {"measurement": "Potency", "setting": "[2]", "result": "inactive"}]}, {"smiles": "OC[C@@H](O)[C@@H](O[C@@H]1O[C@H](CO)[C@H](O)[C@H](O)[C@H]1O)[C@H](O)[C@@H](O)CO", "values": [{"measurement": "Potency", "setting": "[1]", "result": "inactive"}, {"measurement": "Potency", "setting": "[2]", "result": "inactive"}]}, {"smiles": "CN(C)CC/C=C1/c2ccccc2COc2ccc(CC(=O)O)cc21", "values": [{"measurement": "Potency", "setting": "[1]", "result": "inactive"}, {"measurement": "Potency", "setting": "[2]", "result": "inactive"}]}, {"smiles": "C[C@]12CC[C@@H]3c4ccc(O)cc4CC[C@H]3[C@@H]1C[C@@H](O)[C@@H]2O", "values": [{"measurement": "Potency", "setting": "[1]", "result": "inactive"}]}, {"smiles": "OC[C@H]1O[C@H](O[C@]2(CCl)O[C@H](CCl)[C@@H](O)[C@@H]2O)[C@H](O)[C@@H](O)[C@H]1Cl", "values": [{"measurement": "Potency", "setting": "[1]", "result": "inactive"}, {"measurement": "Potency", "setting": "[2]", "result": "inactive"}]}, {"smiles": "COc1cc(NS(C)(=O)=O)ccc1Nc1c2ccccc2nc2ccccc12", "values": [{"measurement": "Potency", "setting": "[1]", "result": "inactive and 25.5 µM (active)"}, {"measurement": "Potency", "setting": "[2]", "result": "inactive and 22.4 µM (active)"}]}, {"smiles": "CC(=O)c1ccc2c(c1)N(CCCN1CCC(CCO)CC1)c1ccccc1S2", "values": [{"measurement": "Potency", "setting": "[1]", "result": "inactive"}, {"measurement": "Potency", "setting": "[2]", "result": "inactive"}]}, {"smiles": "CCC(=O)c1c(O)cc(O)cc1O", "values": [{"measurement": "Potency", "setting": "[1]", "result": "inactive"}, {"measurement": "Potency", "setting": "[2]", "result": "inactive"}]}]}
